About 79,000 compounds went through this panel and 15% of them were active in at least one assay; those are over-represented in the sample as a whole. Active and inactive are the calls of the source. Cut-off read from the data, not from the text of the source: active = growth inhibition above about 70%; inactive = the rest.
Legend:
[1] = NCI Yeast Anticancer Drug Screen. Data for the rad52 strain (AID 147);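 note: 0% = growth of vehicle-treated control cultures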; details: S. cerevisiae rad52 mutant growth inhibition, hits give high values
Summary of the method: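 Compounds are applied to a genetically defined yeast strain lacking normal DNA damage repair, and inhibition of growth is expressed relative to cultures given vehicle only.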

[2] = NCI Yeast Anticancer Drug Screen. Data for the wt1 strain (AID 149);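 note: 0% = growth of vehicle-treated wt1 cultures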; details: S. cerevisiae wt1 strain (SPY 50644) growth inhibition, hits give high values
Summary of the method: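 wt1 strain grown with compound or vehicle; inhibition taken from the growth difference.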

[3] = NCI Yeast Anticancer Drug Screen. Data for the rad50EPP+ strain (AID 151);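 note: 0% = growth of vehicle-treated control cultures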; details: S. cerevisiae rad50 mutant strain, hits give high values
Summary of the method: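 Compounds were applied to the rad50EPP+ yeast strain, which bears a defined DNA repair alteration, and growth inhibition was determined relative to vehicle-treated cultures.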

[4] = NCI Yeast Anticancer Drug Screen. Data for the mgt1 strain (AID 153); details: S. cerevisiae mgt1 mutant growth inhibition, hits give high values
Summary of the method: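 Strain: mgt1 yeast, one of a set carrying defined DNA damage repair or cell cycle control alterations. Compound-treated growth compared with vehicle.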

[5] = NCI Yeast Anticancer Drug Screen. Data for the rad50 strain (AID 155);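 note: 0% = growth of vehicle-only cultures of the same strain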; details: S. cerevisiae rad50 strain growth inhibition, hits give high values
Summary of the method: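 DNA repair mutant yeast, compound exposure, growth read-out; inhibition is taken relative to vehicle.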

[6] = NCI Yeast Anticancer Drug Screen. Data for the mec2-1 strain (AID 157); details: S. cerevisiae mec2-1 strain, hits give high values
Summary of the method: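 Strain: mec2-1 (DNA repair/cell cycle alteration). Compound exposure, then growth measured; inhibition expressed relative to vehicle.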

[7] = NCI Yeast Anticancer Drug Screen. Data for the sgs1 mgt1 strain (AID 161);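 note: 0% = growth of cultures given vehicle only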; details: S. cerevisiae sgs1 mgt1 strain, hits give high values
Summary of the method: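 Inhibition of yeast growth, normalised to vehicle-treated controls, is reported for a strain bearing genetic alterations in DNA damage repair.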

[8] = NCI Yeast Anticancer Drug Screen. Data for the CLN2oe strain (AID 163);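 note: 0% = growth of vehicle-only control cultures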; details: S. cerevisiae CLN2oe strain, hits give high values
Summary of the method: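 Growth of a genetically modified yeast strain is measured after compound exposure and compared with cultures given vehicle alone.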

[9] = NCI Yeast Anticancer Drug Screen. Data for the cln2 rad14 strain (AID 165);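 note: 0% = growth equal to vehicle treated cultures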; details: S. cerevisiae cln2 rad14 strain, hits give high values
Summary of the method: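 Compounds are applied to the cln2 rad14 yeast strain, and growth is then compared with that of vehicle-treated cultures to give inhibition.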

[10] = NCI Yeast Anticancer Drug Screen. Data for the bub3 strain (AID 167); details: S. cerevisiae bub3 mutant strain, hits give high values
Summary of the method: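 In this screen, a yeast mutant lacking normal mitotic checkpoint function is challenged with compound. Relative growth versus vehicle gives the inhibition value.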

[11] = NCI Yeast Anticancer Drug Screen. Data for the wt2 strain (AID 169);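 note: 0% = growth of vehicle-treated yeast cultures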; details: S. cerevisiae wt2 strain growth inhibition, hits give high values
Summary of the method: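 This strain belongs to a panel of yeast strains with defined genetic alterations in DNA damage repair or cell cycle control. Compounds are applied, and growth inhibition is measured against vehicle-treated cultures.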

[12] = NCI Yeast Anticancer Drug Screen. Data for the mlh1 strain (AID 171);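 note: 0% = growth of vehicle-treated control cultures of the same strain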; details: S. cerevisiae mlh1 strain growth inhibition, hits give high values
Summary of the method: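 Growth of the mutant yeast strain after compound exposure, expressed as inhibition relative to vehicle-only controls.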

[13] = NCI Yeast Anticancer Drug Screen. Data for the sgs1 strain (AID 173);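 note: 0% = growth of vehicle-only control cultures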; details: S. cerevisiae sgs1 mutant, hits give high values
Summary of the method: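 Growth of a yeast strain bearing a defined genetic alteration is measured after compound treatment. Inhibition is expressed relative to vehicle-only controls.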

[14] = NCI Yeast Anticancer Drug Screen. Data for the mlh1 rad18 strain (AID 175); details: S. cerevisiae mlh1 rad18 strain growth inhibition, hits give high values
Summary of the method: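 Read-out is yeast growth inhibition, calculated against vehicle-only controls. The compound was applied to a strain engineered with DNA damage repair alterations.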

[15] = NCI Yeast Anticancer Drug Screen. Data for the rad18 strain (AID 177); details: S. cerevisiae rad18 mutant growth inhibition, hits give high values
Summary of the method: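 Growth of the mutant yeast strain after compound exposure, normalised to vehicle-only cultures.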

[16] = at 5.0 µM (retest, dose inferred, filed as 0.5)
[17] = at 50.0 µM (retest, dose inferred, filed as 5.0)

Measured: growth inhibition

CCCCCCCCCCCCCC[N+](C)(CC(=O)[O-])Cc1ccccc1 (stereo not drawn)
active: [1]; at 11.0 µM 99% | [1]; at 33.0 µM 98% | [1]; at 100.0 µM 99% | [2]; at 11.0 µM 99% | [2]; at 100.0 µM 99% | [3]; at 11.0 µM 99% | [3]; at 33.0 µM 99% | [3]; at 100.0 µM 98% | [4]; at 11.0 µM 100% | [4]; at 33.0 µM 99% | [4]; at 100.0 µM 99% | [5]; at 11.0 µM 99% | [5]; at 33.0 µM 99% | [5]; [17] 99% | [5]; at 50.0 µM 98.8% | [5]; at 100.0 µM 99% | [6]; at 11.0 µM 99% | [6]; at 33.0 µM 99% | [6]; [17] 100% | [6]; at 50.0 µM 99.1% | [6]; at 100.0 µM 99% | [7]; [17] 99% | [7]; at 50.0 µM 98.8% | [8]; at 11.0 µM 99% | [8]; at 33.0 µM 99% | [8]; at 100.0 µM 99% | [9]; [17] 99% | [9]; at 50.0 µM 93.8% | [10]; at 11.0 µM 99% | [10]; at 33.0 µM 99% | [10]; [17] 99% | [10]; at 50.0 µM 98.9% | [10]; at 100.0 µM 98% | [11]; at 11.0 µM 100% | [11]; at 100.0 µM 99% | [12]; at 11.0 µM 99% | [12]; at 33.0 µM 99% | [12]; at 100.0 µM 99% | [13]; at 11.0 µM 99% | [13]; at 33.0 µM 99% | [13]; at 100.0 µM 99% | [14]; [17] 99% | [14]; at 50.0 µM 99.1% | [15]; at 11.0 µM 99% | [15]; at 33.0 µM 99% | [15]; at 100.0 µM 99%
inactive: [1]; at 1.2 µM 2% | [1]; at 3.7 µM 23% | [2]; at 1.2 µM -1% | [2]; at 3.7 µM 1% | [2]; at 33.0 µM 54% | [3]; at 1.2 µM 5% | [3]; at 3.7 µM 32% | [4]; at 1.2 µM 2% | [4]; at 3.7 µM 26% | [5]; at 1.2 µM 8% | [5]; at 3.7 µM 50% | [5]; [16] 8% | [6]; at 1.2 µM -2% | [6]; at 3.7 µM 3% | [6]; [16] 32% | [7]; [16] 13% | [8]; at 1.2 µM 5% | [8]; at 3.7 µM 19% | [9]; [16] 9% | [10]; at 1.2 µM -1% | [10]; at 3.7 µM 10% | [10]; [16] 2% | [11]; at 1.2 µM -6% | [11]; at 3.7 µM 9% | [11]; at 33.0 µM 60% | [12]; at 1.2 µM 2% | [12]; at 3.7 µM 31% | [13]; at 1.2 µM 2% | [13]; at 3.7 µM 30% | [14]; [16] 1% | [15]; at 1.2 µM 3% | [15]; at 3.7 µM 23%
